In PubChem BioAssay (Tox21):
Activity calls are given as the source filed them. Calls follow the shape of the dose curve; as a rule, active = well fitted curve in the direction sought with a large enough effect in the repeat runs; inconclusive = weak or mixed curves; inactive = flat fitted curve, though single readings scatter.

Columns and labels:
[1] = qHTS assay to test for compound auto fluorescence at 535 nm (green) in HEK293 cells (AID 720680)
[2] = qHTS assay to test for compound auto fluorescence at 460 nm (blue) in HEK293 cell free culture (AID 720681)
How it was run: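 Compounds were added to cell-free DMEM with 10% FBS and fluorescence read directly. The blue channel used 405 nm excitation and 460 nm emission, with triamterene as the reference fluorophore.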

[3] = qHTS assay to test for compound auto fluorescence at 535 nm (green) in HEK293 cell free culture (AID 720682)
How it was run: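 Green-channel intensity (Ex/Em 485/535 nm) was recorded from compound-treated wells containing only DMEM with 10% FBS. Fluorescein provided the equivalency standard.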

[4] = qHTS assay to test for compound auto fluorescence at 590 nm (red) in HEK293 cell free culture (AID 720683)
How it was run: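 Cell-free wells of DMEM with 10% FBS received compound, and intrinsic fluorescence was read at excitation/emission 540/590 nm. Values expressed as equivalence to Rose Bengal sodium.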

[5] = qHTS assay to test for compound auto fluorescence at 590 nm (red) in HepG2 cell free culture (AID 720684)
How it was run: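 Compound was pinned into wells holding MEM with 10% FBS and no cells, and red fluorescence was read at Ex/Em 540/590 nm. Signal is expressed as auto fluorescence equivalency relative to Rose Bengal sodium.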

[6] = qHTS assay to test for compound auto fluorescence at 460 nm (blue) in HepG2 cell free culture (AID 720685)
How it was run: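 Compound (23 nL) or DMSO pinned into cell-free MEM with 10% FBS; blue fluorescence read at 405/460 nm excitation/emission, expressed as auto-fluorescence equivalency to triamterene.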

[7] = qHTS assay to test for compound auto fluorescence at 535 nm (green) in HepG2 cell free culture (AID 720686)
[8] = qHTS assay to test for compound auto fluorescence at 460 nm (blue) in HepG2 cells (AID 720687)
How it was run: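 HepG2 cells in MEM with 10% FBS, attached overnight at 37 C, were exposed to compound or DMSO for 1 hr at 37 C, 5% CO2. Blue fluorescence was read at 405/460 nm, with triamterene as reference fluorophore.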

Measured: Potency

CN(CCO)CC(O)Cn1cnc2c1c(=O)n(C)c(=O)n2C (stereo not drawn) (tested in a mixture with another compound)
inactive: [1] | [2] | [3] | [4] | [5] | [6] | [7]

CO[C@H]1C[C@@H]2CC[C@@H](C)[C@@](O)(O2)C(=O)C(=O)N2CCCC[C@H]2C(=O)O[C@H]([C@H](C)C[C@@H]2CC[C@@H](OC(=O)C(C)(CO)CO)[C@H](OC)C2)CC(=O)[C@H](C)/C=C(\C)[C@@H](O)[C@@H](OC)C(=O)[C@H](C)C[C@H](C)/C=C/C=C/C=C/1C
inactive: [1] | [2] | [3] | [4] | [5] | [6] | [7]

CC(=O)N[C@@H](C=O)[C@@H](O)[C@H](O)[C@H](O)CO
inactive: [1] | [2] | [3] | [4] | [5] | [6] | [7]

CCOC(=O)Oc1c(OC)cc(C(=O)O[C@@H]2C[C@@H]3CN4CCc5c([nH]c6cc(OC)ccc56)[C@H]4C[C@@H]3[C@H](C(=O)OC)[C@H]2OC)cc1OC
inactive: [1] | [2] | [3] | [4] | [5] | [6] | [7] | [8]

CC(C)[C@@H]1CC[C@@H](C)C[C@H]1OC(=O)c1ccccc1O
inactive: [1] | [2] | [3] | [4] | [5] | [6] | [7] | [8]

CCC(=O)OCC(=O)[C@@]1(OC(=O)CC)[C@@H](C)C[C@H]2[C@@H]3CCC4=CC(=O)C=C[C@]4(C)[C@@]3(Cl)[C@@H](O)C[C@@]21C
inactive: [1] | [2] | [3] | [4] | [5] | [6] | [7] | [8]

O=C(COc1ccc(Cl)cc1)OCCNC12CC3CC(CC(C3)C1)C2
inactive: [1] | [2] | [3] | [4] | [5] | [6] | [7] | [8]

NC(=O)c1ccc[n+]([C@@H]2O[C@H](COP(=O)([O-])OP(=O)(O)OC[C@H]3O[C@@H](n4cnc5c(N)ncnc54)[C@H](O)[C@@H]3O)[C@@H](O)[C@H]2O)c1
inactive: [1] | [2] | [3] | [4] | [5] | [6] | [7] | [8]

Cc1nnc(C(C)C)n1C1C[C@H]2CC[C@@H](C1)N2CC[C@H](NC(=O)C1CCC(F)(F)CC1)c1ccccc1 (stereo partly drawn)
inactive: [1] | [2] | [3] | [4] | [5] | [6] | [7]

CN1CCN(CCC=C2c3ccccc3Sc3ccc(S(=O)(=O)N(C)C)cc32)CC1
inactive: [1] | [2] | [3] | [4] | [5] | [6] | [7] | [8]

O=C1CSC2(CCN(CCCN3c4ccccc4Sc4ccc(Cl)cc43)CC2)N1
inactive: [1] | [2] | [3] | [4] | [5] | [6] | [7] | [8]

COc1c(O[C@@H]2O[C@H](CO)[C@@H](O)[C@H](O)[C@H]2O)cc2c(c1OC)-c1ccc(SC)c(=O)cc1[C@@H](NC(C)=O)CC2
inactive: [1] | [2] | [3] | [4] | [5] | [6] | [7] | [8]

C=C(NC(=O)C(=C)NC(=O)c1csc(C2=N[C@@H]3c4csc(n4)[C@H]4NC(=O)c5csc(n5)[C@H]([C@](C)(O)[C@@H](C)O)NC(=O)[C@H]5CSC(=N5)C(=CC)NC(=O)C([C@@H](C)O)NC(=O)c5csc(n5)[C@]3(CC2)NC(=O)[C@H](C)NC(=O)C(=C)NC(=O)[C@H](C)NC(=O)C([C@@H](C)CC)NC2C=Cc3c([C@H](C)O)cc(nc3C2O)C(=O)O[C@@H]4C)n1)C(N)=O (stereo partly drawn)
inactive: [1] | [2] | [3] | [4] | [5] | [6] | [7] | [8]

COc1ccc(C2NC(=S)N3C(c4ccc(OC)c(OC)c4)NC(=S)N23)cc1OC (stereo not drawn)
inactive: [1] | [2] | [3] | [4] | [5] | [6] | [7] | [8]

CCc1ccc(S(=O)(=O)O)cc1
inactive: [1] | [2] | [3] | [4] | [5] | [6] | [7]

CCCCCCCCCCCCCCCC(=O)OC[C@@H](NC(=O)C(Cl)Cl)[C@H](O)c1ccc([N+](=O)[O-])cc1
inactive: [1] | [2] | [3] | [4] | [5] | [6] | [7] | [8]

OCCO[C@@H]1[C@@H](O)[C@H](O)[C@@H](CO)O[C@@H]1O
inactive: [1] | [2] | [3] | [4] | [5] | [6] | [7] | [8]

CC(NNC(=O)c1ccccc1)c1ccccc1 (stereo not drawn)
inactive: [1] | [2] | [3] | [4] | [5] | [6] | [7] | [8]

CC1(C)S[C@@H]2[C@H](NC(=O)C(N)c3ccccc3)C(=O)N2[C@H]1C(=O)OC1OC(=O)c2ccccc21 (stereo partly drawn)
inactive: [1] | [2] | [3] | [4] | [5] | [6] | [7] | [8]

CCCc1nc(C(C)(C)O)c(C(=O)OCc2oc(=O)oc2C)n1Cc1ccc(-c2ccccc2-c2nn[nH]n2)cc1
inactive: [1] | [2] | [3] | [4] | [5] | [6] | [7] | [8]

CCCCCCCC(=O)CC[C@@H]1[C@@H](C/C=C\CCCC(=O)OC(C)C)[C@@H](O)C[C@H]1O
inactive: [1] | [2] | [3] | [4] | [5] | [6] | [7] | [8]
